In PubChem BioAssay (EPA / NIEHS):
Results filed as inconclusive are left out. The source made the active and inactive calls. How the source made its calls, unless noted: active means hit-call score of the fitted dose curve at least 0.9, where 1 is the maximum; inactive means score below 0.9.

Legend:
[1] = read-out: Monocyte Chemoattractant Protein-1 (MCP1), CCL2 (gene 6347); test: BSK_LPS_MCP1: BioMAP Diversity Plus: LPS Assay for Monocyte Chemoattractant Protein-1 (MCP1) Biomarker Activity (AID 2283081); settings: primary human HUVEC with PBMC; actives raise or lower the signal;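 on AC50: secreted MCP-1 protein quantified by ELISA in culture supernatant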
Outline: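 Human umbilical vein endothelial cells co-cultured with PBMC, LPS-stimulated; secreted MCP-1 measured by ELISA 24 h after compound addition. Bidirectional curve fitting against DMSO baseline; SRB total-protein staining in parallel cultures for cytotoxicity.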

[2] = BSK_LPS_PGE2: BioMAP Diversity Plus: LPS Assay for Prostaglandin E2 (PGE2) Biomarker Activity (AID 2283082); settings: primary human HUVEC with PBMC; actives raise or lower the signal;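 on AC50: secreted prostaglandin E2 measured by ELISA in LPS-stimulated co-culture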
Outline: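 HUVEC plus PBMC co-culture stimulated with LPS; secreted PGE2 quantified by ELISA 24 h after chemical dosing. Activity fitted bidirectionally against DMSO as negative control and baseline; parallel SRB total-protein staining served as cytotoxicity check.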

[3] = read-out: Macrophage colony-stimulating factor (MCSF), CSF1 (gene 1435); test: BSK_LPS_MCSF: BioMAP Diversity Plus: LPS Assay for Macrophage colony-stimulating factor (MCSF) Biomarker Activity (AID 2283083); settings: primary human HUVEC with PBMC; actives raise or lower the signal
Outline: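 HUVEC–PBMC co-culture, M-CSF measured by ELISA 24 h after chemical dosing. Fitted in both directions relative to DMSO as negative control; overt cytotoxicity assessed by SRB total-protein staining in parallel cultures.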

[4] = read-out: Tissue Factor, F3 (gene 2152); test: BSK_LPS_TissueFactor: BioMAP Diversity Plus: LPS Assay for Tissue Factor Biomarker Activity (AID 2283084); settings: primary human HUVEC with PBMC; actives raise or lower the signal
Outline: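 Human umbilical vein endothelial cells co-cultured with PBMC were dosed with compound. Cell-surface CD142 was measured by ELISA 24 h later. Activity was fitted bidirectionally against DMSO, with SRB total-protein staining in parallel cultures for cytotoxicity.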

[5] = read-out: Tumor necrosis factor (Homo sapiens) (UniProt P01375); test: BSK_LPS_TNFa: BioMAP Diversity Plus: LPS Assay for Tumour Necrosis Factor alpha (TNFa) Biomarker Activity (AID 2283085); settings: primary human HUVEC with PBMC; actives raise or lower the signal
Outline: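 Human umbilical vein endothelial cells co-cultured with PBMC were exposed to test chemical and TNFa measured by ELISA 24 h after dosing. Bidirectional curve fitting was done relative to DMSO as negative control and baseline.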

[6] = read-out: Vascular cell adhesion molecule 1 (VCAM1), VCAM1 (gene 7412); test: BSK_LPS_VCAM1: BioMAP Diversity Plus: LPS Assay for Vascular cell adhesion molecule 1 (VCAM1) Biomarker Activity (AID 2283086); settings: primary human HUVEC with PBMC; actives raise or lower the signal
Outline: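 Human umbilical vein endothelial cells co-cultured with peripheral blood mononuclear cells under LPS stimulation were exposed to test chemical for 24 h. VCAM-1 levels were then measured by ELISA, with bidirectional curve fitting relative to DMSO as negative control and baseline.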

CD40, CD40 (gene 958) = test: BSK_SAg_CD40: BioMAP Diversity Plus: SAg Assay for CD40 Biomarker Activity (AID 2283088); settings: primary human HUVEC with PBMC; actives raise or lower the signal
Outline: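 HUVEC plus PBMC co-culture, superantigen-activated, with CD40 read by ELISA 24 h after dosing. Curves fitted in both directions against DMSO. Overt cytotoxicity checked by parallel SRB total-protein staining.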

CD69, CD69 (gene 969) = test: BSK_SAg_CD69: BioMAP Diversity Plus: SAg Assay for CD69 Biomarker Activity (AID 2283089); settings: primary human HUVEC with PBMC; actives raise or lower the signal;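 on AC50: cell surface CD69 protein quantified by ELISA with fluorescence detection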
Outline: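 ELISA, fluorescence read-out: CD69 on human umbilical vein endothelial cell + PBMC co-culture, 24 h post-dosing. Gain or loss of signal fitted bidirectionally against DMSO baseline.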

[7] = read-out: Monocyte Chemoattractant Protein-1 (MCP1), CCL2 (gene 6347); test: BSK_SAg_MCP1: BioMAP Diversity Plus: SAg Assay for Monocyte Chemoattractant Protein-1 (MCP1) Biomarker Activity (AID 2283090); settings: primary human HUVEC with PBMC; actives raise or lower the signal
Outline: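 MCP-1 levels in the endothelial–PBMC SAg co-culture were quantified by ELISA at 24 h post-dosing; both increases and decreases versus DMSO scored. Cytotoxicity monitored by SRB total protein in parallel cultures.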

[8] = read-out: E-selectin (Homo sapiens) (UniProt P16581); test: BSK_SAg_Eselectin: BioMAP Diversity Plus: SAg Assay for Eselectin Biomarker Activity (AID 2283091); settings: primary human HUVEC with PBMC; actives raise or lower the signal
Outline: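 Human umbilical vein endothelial cells co-cultured with peripheral blood mononuclear cells, SAg system. E-selectin is measured by ELISA 24 h after dosing and fitted bidirectionally against DMSO. Cytotoxicity is checked by SRB staining of parallel cultures.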

[9] = read-out: Monokine induced gamma interferon (MIG), CXCL9 (gene 4283); test: BSK_SAg_MIG: BioMAP Diversity Plus: SAg Assay for Monokine induced gamma interferon (MIG) Biomarker Activity (AID 2283092); settings: primary human HUVEC with PBMC; actives raise or lower the signal
Outline: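 ELISA readout of MIG/CXCL9; primary human umbilical vein endothelial cells co-cultured with peripheral blood mononuclear cells; 24 h post-dose; gain/loss fit vs DMSO baseline.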

[10] = BSK_SAg_PBMCCytotoxicity: PBMC Cytotoxicity Assessment in the BioMAP Diversity Plus: SAg Assay (AID 2283093); settings: primary human HUVEC with PBMC;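 further: PBMC viability measured as Alamar Blue reduction fluorescence at 546/580 nm; fitted both ways against DMSO so a hit may be loss or gain of signal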;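 on AC50: PBMC superantigen activated with SEB plus TSST-1 one hour after compound addition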
Outline: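 Compound added to 75,000 PBMC/well for 1 h; SEB and TSST-1 then added at 20 ng/mL final each; 90 h incubation; Alamar Blue 6 h; read 546/580 nm ex/em. Activity fitted bidirectionally relative to DMSO baseline.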

[11] = BSK_SAg_SRB: Viability Assessment in the BioMAP Diversity Plus: SAg Assay (AID 2283096); settings: primary human HUVEC with PBMC;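 further: cells read one day after compound addition; hits may be either gain or loss of signal compared with DMSO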
Outline: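 Total protein by sulforhodamine B staining, 24 h after dosing, in HUVEC–PBMC co-culture; DMSO-referenced bidirectional fitting.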

[12] = read-out: Interleukin-8 (IL8), CXCL8 (gene 3576); test: BSK_SAg_IL8: BioMAP Diversity Plus: SAg Assay for Interleukin-8 (IL8) Biomarker Activity (AID 2283094); settings: primary human HUVEC with PBMC; actives raise or lower the signal
Outline: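 Human umbilical vein endothelial cells co-cultured with peripheral blood mononuclear cells; IL-8 measured by ELISA 24 h after chemical dosing. Bidirectional concentration-response fitting used DMSO as negative control and activity baseline.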

[13] = BSK_SAg_Proliferation: Cell Proliferation Assessment in the BioMAP Diversity Plus: SAg Assay (AID 2283095); settings: primary human HUVEC with PBMC;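 further: relative cell number as total protein by SRB absorbance in sub-confluent culture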
Outline: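 Human umbilical vein endothelial cells co-cultured with peripheral blood mononuclear cells; total protein measured by sulforhodamine B staining (0.1% SRB after 10% TCA fixation), absorbance at 560 nm, at 96 h. Bidirectional fit against DMSO baseline.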

[14] = target: human CYP1A1, CYP1A1 (gene 1543) (UniProt P04798); test: NVS_ADME_hCYP1A1: NovaScreen (NVS) CYP450-related Enzyme Activity (ADME) Assay for human CYP1A1 (AID 2283100; active means hit-call score of the fitted dose curve at least 0.9, where 1 is the maximum)
human CYP1A1, CYP1A1 (gene 1543), sequence (P04798 whole entry, looked up): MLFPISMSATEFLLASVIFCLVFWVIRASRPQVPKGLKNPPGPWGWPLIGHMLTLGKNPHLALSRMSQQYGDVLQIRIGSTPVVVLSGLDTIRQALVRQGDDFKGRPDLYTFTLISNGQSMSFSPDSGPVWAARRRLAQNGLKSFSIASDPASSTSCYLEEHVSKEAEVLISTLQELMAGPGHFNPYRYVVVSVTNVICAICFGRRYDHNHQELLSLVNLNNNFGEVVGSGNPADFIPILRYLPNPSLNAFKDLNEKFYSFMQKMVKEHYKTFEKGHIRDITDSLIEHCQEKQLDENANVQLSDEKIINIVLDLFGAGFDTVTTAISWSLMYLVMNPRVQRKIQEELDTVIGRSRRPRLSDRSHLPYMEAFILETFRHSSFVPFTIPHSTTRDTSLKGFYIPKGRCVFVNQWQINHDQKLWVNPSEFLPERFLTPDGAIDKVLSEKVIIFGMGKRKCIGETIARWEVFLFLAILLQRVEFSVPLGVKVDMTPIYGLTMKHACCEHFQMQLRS
Outline: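 Recombinant CYP1A1 with a fluorogenic substrate, cell-free, read 1 h after dosing; acetonitrile as negative control. Single-concentration screen at 10 uM in duplicate, then concentration-response up to 20 uM for chemicals meeting ~30% inhibition threshold.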

Measured: AC50

Tumor necrosis factor (Homo sapiens), sequence (P01375 whole entry, looked up): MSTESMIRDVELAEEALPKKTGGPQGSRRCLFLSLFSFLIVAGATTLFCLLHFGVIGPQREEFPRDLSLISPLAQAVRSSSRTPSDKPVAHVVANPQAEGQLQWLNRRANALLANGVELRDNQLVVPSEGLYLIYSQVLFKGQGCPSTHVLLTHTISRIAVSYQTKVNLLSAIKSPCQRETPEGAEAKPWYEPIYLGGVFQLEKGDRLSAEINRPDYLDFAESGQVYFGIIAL
E-selectin (Homo sapiens), sequence (P16581 whole entry, looked up): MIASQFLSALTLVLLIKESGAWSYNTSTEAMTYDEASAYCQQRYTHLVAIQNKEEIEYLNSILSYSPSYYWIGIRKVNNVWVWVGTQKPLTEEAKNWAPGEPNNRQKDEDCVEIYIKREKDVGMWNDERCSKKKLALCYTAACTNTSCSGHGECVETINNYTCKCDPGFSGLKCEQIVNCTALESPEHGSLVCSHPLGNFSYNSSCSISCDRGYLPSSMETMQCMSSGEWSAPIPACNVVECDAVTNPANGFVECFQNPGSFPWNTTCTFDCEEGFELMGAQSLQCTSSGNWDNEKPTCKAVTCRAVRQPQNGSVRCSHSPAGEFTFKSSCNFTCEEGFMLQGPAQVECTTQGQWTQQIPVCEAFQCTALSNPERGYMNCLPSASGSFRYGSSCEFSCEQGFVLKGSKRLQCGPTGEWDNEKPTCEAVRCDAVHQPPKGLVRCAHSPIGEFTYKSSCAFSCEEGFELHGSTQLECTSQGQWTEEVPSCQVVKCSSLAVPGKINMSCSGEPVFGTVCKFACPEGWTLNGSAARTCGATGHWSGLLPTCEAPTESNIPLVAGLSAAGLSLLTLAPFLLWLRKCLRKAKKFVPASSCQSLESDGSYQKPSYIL

O=C(O)C(F)(F)C(F)(F)C(F)(F)OC(F)(F)F
not listed: [12] | [13] | [14]
inactive: all other assays above

C[Si](Cl)(Cl)CCC(F)(F)C(F)(F)C(F)(F)C(F)(F)C(F)(F)C(F)(F)F
not listed: [14]
inactive: all other assays above

OCC(O)CC(F)(F)C(F)(F)C(F)(F)C(F)(F)C(F)(F)C(F)(F)C(F)(F)C(F)(F)F (stereo not given)
not listed: [12] | [14]
inactive: all other assays above

COC(F)(C(F)F)C(F)(F)F (stereo not given)
not listed: [12] | [14]
inactive: all other assays above

O=C1C=CC(=O)N1c1ccc(Cc2ccc(N3C(=O)C=CC3=O)cc2)cc1
active: [1] 14.9 µM | [2] 5.34 µM | [3] 10 µM | [4] 5.57 µM | [5] 8.82 µM | [6] 11.1 µM | CD40, CD40 (gene 958) 12.1 µM | CD69, CD69 (gene 969) 6.1 µM | [7] 6.98 µM | [8] 6.88 µM | [9] 13 µM | [10] 7.25 µM | [11] 20 µM

CCCCCCCCn1sc(Cl)c(Cl)c1=O
inactive: [14]

CCN(CC)c1ccc(C=O)c(O)c1
not listed: [14]
inactive: all other assays above

FC(F)(F)C(F)(F)C(F)(F)C(F)(F)C(F)(F)C(F)(F)C(F)(F)CCI
not listed: [12] | [14]
inactive: all other assays above

O=C(O)C(F)(F)C(F)(F)C(F)(F)OC(F)(C(F)(F)F)C(F)(F)F
not listed: [13] | [14]
inactive: all other assays above

Brc1nc2ccccc2s1
not listed: [13] | [14]
inactive: all other assays above

Cc1ccc(O)c(-n2nc3ccccc3n2)c1
active: [5] 1.8 µM
not listed: [12] | [14]
inactive: all other assays above

CCN(CC)c1ccc(N=Nc2ccccc2)cc1
inactive: [2] | [4] | [5] | [6] | [9]
active: [1] 31.9 µM | [3] 20 µM | CD40, CD40 (gene 958) 14.2 µM | CD69, CD69 (gene 969) 14.3 µM | [7] 30.2 µM | [8] 13.8 µM | [10] 20 µM | [12] 29.4 µM | [11] 29.5 µM
